# Assay outcomes (PubChem)
# HCMV antiviral – human cytomegalovirus inhibition. 4.5% of 410,000 active. HFF cells, HCMV-luciferase reporter, 72 h; stronger effect = lower value. activity change, negative = inhibition, % at 57.5 µM. AID 1259415; in the data active = activity change below about -60%; inconclusive = no clear call, values can overlap the other calls; inactive = above about -39%
#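 Cell-based, HFFs, 1000 cells/well, 16 h 37C; cpds in DMSO + HCMV-luc, MOI 1 PFU/cell; 72 h 37C; OneGlo luminescence after 5 min RT; norm. to buffer vs Salinomycin 10uM.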
# HCV inh – inhibitors of hepatitis C virus infection; Huh7.5.1 HCVcc-Cre infection, luciferase reporter, 44 h; Potency, µM (titrated, usually from 41.8 µM), for the others: at the top dose activity change, negative = inhibition, usual class: inhibitors; 3.4% of 340,000 active; active = well fitted inhibition curve with a large enough effect; inconclusive = small, poorly fitted or top-dose-only effect, or another doubt; inactive = no such curve, though single readings can be large or run the other way; note: potency is the fitted concentration of half-maximal effect
#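 After 44 h co-culture of compound, cells and HCVcc-Cre (~0.5 moi), substrate is added for 15 min at room temperature and luciferase measured over 15 sec. Cells were seeded at 1,000/well and pre-cultured 4 h.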
# Vaccinia mCherry – vaccinia inhibition (mCherry reporter); Vaccinia virus mCherry reporter infection, fluorescence; Potency, µM (series often up to 36.5 µM), for inactives: at the top dose activity change, negative = inhibition, usual class: inhibitors; 0.63% of 310,000 active; calls by dose curve; tested in A549 cells; note: potency is the fitted concentration of half-maximal effect; nearly all actives have a fitted effect of over 35% in size
# VACV Venus inh – vaccinia inhibition (Venus reporter). Vaccinia virus Venus reporter expression, fluorescence. Potency, µM (doses to about 36.5 µM), without a hit: at the highest dose activity change, negative = inhibition, actives largely listed as inhibitors. 0.46% of 330,000 active. AID 720580; calls by dose curve; tested in A549 cells; note: potency is the fitted concentration of half-maximal effect; nearly all actives have a fitted effect of over 30% in size
# FMDV antiviral – blocks foot and mouth disease virus | FMDV antiviral cell-based qHTS | Potency, µM (doses to about 57.9 µM), without a hit: top-dose activity change, negative = inhibition, actives largely listed as inhibitors | 1.2% of 410,000 active | AID 1159524; calls by dose curve; tested in HEK293T cells; note: read-out not given here; potency is the fitted concentration of half-maximal effect; nearly all actives have a fitted effect of over 45% in size
# * = called active by the depositor; i = inactive; ? = inconclusive; nt = not tested or not shown; [ ] = dose if it differs, or a comment. Sampled rows, rich in hits. Any-hit rate of the full collection: about 7.3%. % is set by controls: 0 for no effect and ±100 for the full control effect.
SMILES,HCMV antiviral,HCV inh,Vaccinia mCherry,VACV Venus inh,FMDV antiviral
COc1ccc(Oc2ncc3nc(-c4cc(F)cc(F)c4)c(=O)n(C[C@H]4CCCO4)c3n2)cc1,nt,nt,nt,nt,-17.0%
Cc1nnsc1C(=O)N/N=C/c1ccc2ccccc2c1O,-99.6*,?,2.24µM*,?,?
COc1ccc(-c2nnc(SCc3cc(=O)c4cc(C)cc(C)c4[nH]3)n2C)cc1,-65.7*,nt,?,?,15.8µM*
O=C(N/N=C/c1cc2c(cc1Br)OCO2)c1c[nH]c2ccccc12,-18.7,22.4µM*,nt,nt,0.0%
Fc1ccc(CN2CCN(c3ncnc4scc(-c5ccc(F)cc5)c34)CC2)cc1,-86.4*,-24.8%,nt,nt,?
COc1ccc(-c2nsc(NC(=O)C(C)Oc3ccc(Cl)c(C)c3)n2)cc1 (centres undefined),-64.7*,nt,-6.1%,-11.1%,?
COCCNc1nc(N)c([N+](=O)[O-])c(NC2CCCCC2)n1,-1.2,?,-14.3%,-19.4%,-10.8%
CCC1CCCCN1S(=O)(=O)c1cc(C(=O)Nc2ccc(C)c(F)c2)ccc1F (centres undefined),-90.5*,nt,?,?,?
CC(C)c1ccc(OCC(=O)Nc2ccc3oc(=O)ccc3c2)cc1,-33.4,?,7.5%,5.2%,-21.7%
Cc1ccc(/C=C2\SC(=S)N(CCC(=O)N3CCCCC3)C2=O)cc1,5.6,5.4%,-13.5%,2.0%,4.8%
Cc1ccc(OCC(=O)Nc2ccc(N3CCN(C(=O)c4ccc(C)cc4)CC3)cc2)cc1,14.0,16.1%,-8.9%,-11.7%,-6.8%
CCNC(=O)C1(C)CCN1CCS(=O)(=O)c1ccc(C)cc1 (centres undefined),-102.5*,nt,-8.3%,-3.5%,-13.1%
CCCc1cc2c(cc1N(C)S(=O)(=O)c1ccccc1)OCO2,-17.7,?,-3.8%,-1.4%,?
O=C(N/N=C/c1c[nH]c2ccccc12)c1cc(Br)ccc1O,18.9,15.3%,nt,nt,42.0%
CCOC(=O)C1=C(c2ccccc2)N=c2sc(=Cc3cc(OC)c(OC)c(OC)c3)c(=O)n2C1c1cccs1 (centres undefined),-14.3,nt,-7.2%,-9.9%,-24.0%
COC(=O)[C@]1(Cc2ccccc2)N[C@H](c2ccc(-c3cccc(Cl)c3)c(OC)c2)[C@@H]2C(=O)N(C)C(=O)[C@@H]21,10.8,2.24µM*,?,?,-26.9%
COc1ccc(CC(=O)Nc2ccc(S(=O)(=O)N3CCCC3)cc2)c(OC)c1,-4.9,?,nt,nt,2.8%
CCc1nc(N2CCN(C(=S)NCCCOC)CC2)c2c3c(sc2n1)CCCC3,-63.6*,?,nt,nt,?
CCCC(C)C(=O)Nc1nc(C)c(-c2csc(Nc3ccc(Cl)cc3)n2)s1 (centres undefined),-80.1*,-6.8%[8.37 µM],?,?,?
O=C(CN(Cc1ccco1)Cc1ccco1)Nc1cc(S(=O)(=O)N2CCCCC2)ccc1Cl,-83.2*,10µM*,nt,nt,?
O=C1CCCN2N=C(SCC(=O)Nc3cccc(Cl)c3)SC2=N1,-81.2*,?,-18.8%,-1.0%,-22.8%
Nc1c(C(=O)N/N=C/c2ccc(Cl)cc2)cnn1-c1ccccc1,-4.8,4.3%,-8.2%,-4.5%,16.0%
CCCCOc1ccc(CSCCN=C(N)N)cc1,-62.1*,?,?,?,-11.5%
Clc1ccc(-n2nnnc2-c2ccccc2)cc1,2.8,15.0%,nt,nt,-20.7%
Cc1occc1-c1nnc(SCC(=O)c2ccc(F)cc2)n1Cc1ccco1,-9.9,?,-15.1%,-16.4%,-4.3%
SMILES,HCMV antiviral,HCV inh,Vaccinia mCherry,VACV Venus inh,FMDV antiviral
COc1ccc(C(=O)N2CCc3c([nH]c4ccccc34)C2C(F)(F)F)cc1 (centres undefined),-60.2*,?,nt,nt,-13.4%
O=C(c1cccc(F)c1)N1CCC2(CC1)CN(c1ccccn1)C2,nt,nt,nt,nt,-16.6%
O=C(Nc1nc(-c2ccc(F)c(F)c2)cs1)c1ccc(OCC2CCCO2)cc1 (centres undefined),-69.3*,?,-24.3%,-19.2%,2µM*
CCC(O)CNC(=O)c1cnn(-c2nccc(-c3cc(C)sc3C)n2)c1C1CC1 (centres undefined),nt,nt,-24.7%,-11.7%,36.1%
CCCCCN(CCCCC)C(=O)C(CCC(=O)O)NC(=O)c1ccc(Cl)c(Cl)c1 (centres undefined),-60.7*,14.4%,-8.9%,-9.4%,-11.1%
CC1CC1c1ccc(/C=C(\C#N)C(=O)Nc2ccc(Cl)cc2Cl)o1 (centres undefined),-64.1*,?,-19.9%,2.7%,17.6%
Cc1cccc(N=C2NC(=O)/C(=C/c3cccn3C)S2)c1,-33.5,11.2µM*,nt,nt,27.1%
COc1ccc(NC(=O)c2ccc(NCCCN3CCOCC3)c([N+](=O)[O-])c2)cc1,-0.6,12.6µM*,-3.5%,-27.3%,-6.4%
O=C(O)c1cc(N/N=C/c2ccc3c(c2)OCCO3)ccc1Cl,162.8,0.1%,-10.6%,0.7%,2.51µM*
COC(=O)c1[nH]c2cc(OC)ccc2c1NC(=O)c1ccc2c(c1)OCO2,-39.4,2.51µM*,nt,nt,5.2%
CCOc1ccc(CNC(=O)CS(=O)(=O)c2cccc3nsnc23)cc1,11.4,nt,-0.9%,4.0%,?
CSc1cc(-c2ccccc2)n(C)c(=O)c1C#N,-66.5*,10µM*,?,-26.3%,-28.2%
COc1ccc(-n2cc(-c3ccc(OC(F)F)cc3)[n+]3c2CCCCC3)cc1,-84.9*,-23.3%,nt,nt,?
O=C(NCc1ccc2c(c1)OCO2)c1ccc(CS(=O)Cc2ccc(Cl)cc2)o1 (centres undefined),-29.9,11.2µM*,-17.3%,-9.3%,-13.1%
Cc1ccc2c(Cl)cc(Cl)c(OCC(=O)Nc3cc(S(=O)(=O)N(C)C)ccc3C)c2n1,-28.1,2.51µM*,-19.2%,-27.8%,?
CNC(=O)/C(C#N)=C/c1c(N(Cc2ccccc2)Cc2ccccc2)nc2c(C)cccn2c1=O,-26.5,12.6µM*,-13.1%,?,?
Cc1cc(C)n(CCc2nc(-c3cccs3)cs2)n1,20.0,14.1%,nt,-25.0%,0.0%
Cc1cccc(NC(=O)c2ccc(F)c(S(=O)(=O)N3CCN(c4ccc(F)cc4)CC3)c2)c1,-73.3*,nt,?,?,?
CCCCCCOc1ccc(CN2CCN(C)CC2)cc1,-37.3,1.78µM*,nt,nt,-25.1%
CC(C)C[C@H]1CN([C@@H](Cc2ccc(O)cc2)CN2CCC[C@@H]2CN2C(=O)C(=O)NC[C@@H]2Cc2ccccc2)C(=O)C(=O)N1CC1CCCCCC1,-65.0*,?,-21.8%,-14.1%,9.2%
Cn1c(SCC(=O)NCC2CCCO2)nnc1-c1ccc(Cl)cc1 (centres undefined),0.0,7.3%,nt,nt,-17.4%
O=S(=O)(O)CCS,-7.8,17.9%,-9.1%,-21.2%,-7.3%
COCCOC(=O)c1[nH]c2c(c1C)C(=O)CC(c1ccc(OC)c(OC)c1)C2 (centres undefined),?,10µM*,nt,nt,?
Cc1cn2c(=O)cc(COC(=O)c3cccc(NC(=O)c4ccccc4C)c3)nc2s1,?,nt,i,-11.6%,-6.3%
